Source: PubChem BioAssay (NCATS)
Inconclusive results are not listed. Active and inactive are the calls of the source. Calls follow the shape of the dose curve; as a rule, active = well fitted inhibition curve with a large enough effect; inconclusive = small, poorly fitted or top-dose-only effect; inactive = flat fitted curve, though single readings scatter.

Legend:
[1] = system: PC26; assay: qHTS profiling for inhibitors of Plasmodium falciparum proliferation (AID 504749);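 also: 0% = DMSO vehicle and full inhibition = artemisinin control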; details: P. falciparum in erythrocytes, SYBR Green DNA, 72 h; series mostly up to 28.7 µM
Outline: (§1)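 P. falciparum-infected erythrocytes (0.3% parasitemia, 2.5% hematocrit final) were exposed to compounds for 72 h at 37 C in 5% CO2, then lysed with SYBR Green buffer overnight at room temperature; parasite DNA fluorescence was normalized to artemisinin and DMSO controls.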

[2] = system: PC49; assay: as above; details: P. falciparum in erythrocytes, SYBR Green DNA, 72 h; series mostly up to 28.7 µM
Outline: as §1

[3] = system: SC27B; assay: as above; details: P. falciparum in erythrocytes, SYBR Green DNA, 72 h; series mostly up to 28.7 µM
Outline: as §1

[4] = system: TAB109; assay: as above; details: P. falciparum in erythrocytes, SYBR Green DNA, 72 h; series mostly up to 28.7 µM
Outline: as §1

[5] = system: TAB113; assay: as above; details: P. falciparum in erythrocytes, SYBR Green DNA, 72 h; series mostly up to 28.7 µM
Outline: as §1

[6] = system: TAB165; assay: as above; details: P. falciparum in erythrocytes, SYBR Green DNA, 72 h; series mostly up to 28.7 µM
Outline: as §1

[7] = system: CRL-7250; assay: Cytotoxic Profiling of Annotated Libraries Using Quantitative High-Throughput Screening (AID 1296008); details: Five cell lines viability, CellTiter-Glo ATP luminescence, 48-72 h; stronger effect = lower value; as to max response: % is scaled to controls: 0 for no effect and ±100 for the full control effect
Outline: (§2)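 Compounds were pin-transferred onto cells and incubated 48 or 72 hr at 37 degree Celsius, 95% humidity. CellTiter-Glo was added, plates sat 10 min at room temperature, then ATP-coupled luminescence was imaged as the viability read-out.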

[8] = system: HEK293; assay: as above; details: Five cell lines viability, CellTiter-Glo ATP luminescence, 48-72 h; stronger effect = lower value
Outline: as §2

[9] = system: HaCat; assay: as above; details: Five cell lines viability, CellTiter-Glo ATP luminescence, 48-72 h; stronger effect = lower value
Outline: as §2

[10] = system: KB-3-1; assay: as above; details: Five cell lines viability, CellTiter-Glo ATP luminescence, 48-72 h, stronger effect = lower value
Outline: as §2

[11] = system: NIH3T3; assay: as above; details: Five cell lines viability, CellTiter-Glo ATP luminescence, 48-72 h; stronger effect = lower value
Outline: as §2

[12] = system: HACAT; assay: qHTS assay to identify novel small-molecules to repurpose for Merkel cell carcinoma treatment (AID 1296009); details: MCC and control cell lines, CellTiter-Glo viability, 72 h; at 44.8 µM (top of the series) unless noted; as to activity change, negative = cytotoxicity: % is scaled to controls: 0 for no effect and ±100 for the full control effect
Outline: (§3)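 Cells exposed to NPC (8-point) and MIPE (11-point) compound dilutions for 72 hr at 37 degree celsius; viability read by CellTiter-Glo luminescence, normalized to no-cell and DMSO in-plate controls.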

[13] = system: MCC-13; assay: as above; details: MCC and control cell lines, CellTiter-Glo viability, 72 h; series mostly up to 46 µM
Outline: as §3

[14] = system: MCC-26; assay: as above; details: MCC and control cell lines, CellTiter-Glo viability, 72 h; series mostly up to 46 µM
Outline: as §3

[15] = system: MKL-1; assay: as above; details: MCC and control cell lines, CellTiter-Glo viability, 72 h; series mostly up to 46 µM
Outline: as §3

[16] = system: MKL-2; assay: as above; details: MCC and control cell lines, CellTiter-Glo viability, 72 h; series mostly up to 46 µM
Outline: as §3

[17] = system: UISO; assay: as above; details: MCC and control cell lines, CellTiter-Glo viability, 72 h; series mostly up to 46 µM
Outline: as §3

[18] = system: W2; assay: qHTS profiling for inhibitors of Plasmodium falciparum proliferation (AID 504749);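 also: 0% = DMSO vehicle and full inhibition = artemisinin control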; details: P. falciparum in erythrocytes, SYBR Green DNA, 72 h; series mostly up to 28.7 µM
Outline: as §1

[19] = system: NIH3T3; assay: qHTS assay to identify novel small-molecules to repurpose for Merkel cell carcinoma treatment (AID 1296009); details: MCC and control cell lines, CellTiter-Glo viability, 72 h; at 44.8 µM (top of the series) unless noted; as to activity change, negative = cytotoxicity: % is scaled to controls: 0 for no effect and ±100 for the full control effect
Outline: as §3
Also: nearly all actives have a fitted effect of over 60% in size.

C=CCSCC1Nc2cc(Cl)c(S(N)(=O)=O)cc2S(=O)(=O)N1 (configuration not stated)
inactive: Potency [1] | Potency [2] | Potency [3] | Potency [4] | Potency [5] | Potency [6] | max response [7] -2.06% | max response [8] 2.45% | outcome [9] | max response [10] -3.75% | max response [11] 4.06% | outcome [12] | outcome [13] | outcome [14] | outcome [15] | outcome [16] | outcome [17]

N[C@@H](Cc1ccc(O)cc1)C(=O)O
inactive: Potency [1] | Potency [2] | Potency [3] | Potency [4] | Potency [5] | Potency [6] | Potency [18] | max response [7] 1.09% | max response [8] 3.89% | outcome [9] | max response [10] -4.34% | outcome [11] | outcome [12] inactive [at 9.27 µM] | activity change, negative = cytotoxicity [13] 12.1% [at 9.22 µM] | activity change, negative = cytotoxicity [14] 4.77% [at 9.22 µM] | activity change, negative = cytotoxicity [15] 3.97% [at 9.22 µM] | activity change, negative = cytotoxicity [16] -20.6% [at 9.22 µM] | outcome [19] inactive [at 9.27 µM] | activity change, negative = cytotoxicity [17] 19.3% [at 9.22 µM]

CC(=O)N[C@@H](CC(C)C)C(=O)O
inactive: max response [7] -9.67% | max response [8] -5.66% | outcome [9] | max response [10] -12.6% | max response [11] -1.86% | outcome [12] | outcome [13] | outcome [14] | outcome [15] | outcome [16] | outcome [17]

C/C(=C(\CCO)SS/C(CCO)=C(\C)N(C=O)Cc1cnc(C)nc1N)N(C=O)Cc1cnc(C)nc1N
inactive: outcome [7] | max response [8] -0.967% | outcome [9] | max response [10] -5.06% | max response [11] -2.04% | outcome [12] | outcome [13] | outcome [14] | outcome [15] | outcome [16] | outcome [17]

CC(=O)N[C@@H](Cc1ccc(O)cc1)C(=O)O
inactive: Potency [1] | Potency [2] | Potency [3] | Potency [4] | Potency [5] | Potency [6] | max response [7] -1.56% | max response [8] -2.21% | outcome [9] | max response [10] -4.16% | max response [11] -2.52% | outcome [12] | outcome [13] | outcome [14] | outcome [15] | outcome [16] | outcome [17]

CNc1c2c(nn1C)CCCC2
inactive: Potency [1] | Potency [2] | Potency [3] | Potency [4] | Potency [5] | Potency [6] | Potency [18] | max response [7] 2.3% | max response [8] -6.59% | outcome [9] | max response [10] -8.03% | max response [11] 4.21% | outcome [12] | outcome [13] | outcome [14] | outcome [15] | outcome [16] | outcome [17]

O=C(O)c1ccccc1OP(=O)(O)O
inactive: Potency [1] | Potency [2] | Potency [3] | Potency [4] | Potency [5] | Potency [6] | Potency [18] | max response [7] 3.34% | max response [8] 2.49% | outcome [9] | max response [10] 12.4% | max response [11] 3.2% | outcome [12] | outcome [13] | outcome [14] | outcome [15] | outcome [16] | outcome [17]

Cc1c(Cn2ccnc2)c2ccccc2n1CCC(=O)O
inactive: Potency [1] | Potency [2] | Potency [3] | Potency [4] | Potency [5] | Potency [6] | Potency [18] | max response [7] 0.62% | max response [8] 1.95% | outcome [9] | max response [10] -18.7% | max response [11] 3.45% | outcome [12] | outcome [13] | outcome [14] | outcome [15] | outcome [16] | outcome [17]

NS(=O)(=O)c1ccc(NC(=O)CCC(=O)O)cc1
inactive: Potency [1] | Potency [2] | Potency [3] | Potency [4] | Potency [5] | Potency [6] | Potency [18] | max response [7] -4.29% | max response [8] -0.661% | outcome [9] | max response [10] -4.48% | outcome [11] | outcome [12] | outcome [13] | outcome [14] | outcome [15] | outcome [16] | outcome [19] | outcome [17]

CC(=O)Nc1cccc(O)c1
inactive: Potency [1] | Potency [2] | Potency [3] | Potency [4] | Potency [5] | Potency [6] | Potency [18] | max response [7] -4.66% | max response [8] 4.09% | outcome [9] | max response [10] 0.376% | max response [11] 0.534% | outcome [12] | outcome [13] | outcome [14] | outcome [15] | outcome [16] | outcome [17]

CN1CCN(C(=O)C2CCCCC2)CC1
inactive: Potency [1] | Potency [2] | Potency [3] | Potency [4] | Potency [5] | Potency [6] | Potency [18] | outcome [7] | max response [8] -2.32% | outcome [9] | max response [10] -4.36% | max response [11] -7.73% | outcome [12] | outcome [13] | outcome [14] | outcome [15] | outcome [16] | outcome [17]

Cc1cccc(Nc2ccccc2C(=O)O)c1C
inactive: Potency [1] | Potency [2] | Potency [3] | Potency [4] | Potency [5] | Potency [6] | Potency [18] | max response [7] 0.921% | max response [8] -1.57% | outcome [9] | max response [10] 3.77% | max response [11] 1.27% | outcome [12] | outcome [13] | outcome [14] | outcome [15] | outcome [16] | outcome [17]

OCC(O)CS (configuration not stated)
inactive: Potency [1] | Potency [2] | Potency [3] | Potency [4] | Potency [5] | Potency [6] | max response [7] -11.9% | max response [8] 3.48% | outcome [9] | max response [10] 1.95% | max response [11] 0.523% | outcome [12] | outcome [13] | outcome [14] | outcome [15] | outcome [16] | outcome [17]

COc1ccc(Cc2cnc(N)nc2N)cc1OC
inactive: Potency [1] | Potency [2] | Potency [3] | Potency [4] | Potency [5] | Potency [6] | Potency [18] | max response [7] -8.49% | max response [8] 2.64% | outcome [9] | max response [10] -1.92% | max response [11] -0.487% | outcome [12] | outcome [13] | outcome [14] | outcome [15] | outcome [16] | outcome [17]
